Giardia FBPA inh: inhibitors of Giardia lamblia fructose-1,6-bisphosphate aldolase; purified Giardia FBPA; Potency, µM (series often up to 59.6 µM), for the others: at the highest dose activity, negative = inhibition, most hits filed as inhibitors; 0.71% of 290,000 active; further: potency means the concentration at half of the fitted maximal effect; on the % scale 0 is the no-effect control and ±100 the full control effect; nearly all actives have a fitted effect of over 55% in size
Target sequence (A8B2U2 whole entry, looked up): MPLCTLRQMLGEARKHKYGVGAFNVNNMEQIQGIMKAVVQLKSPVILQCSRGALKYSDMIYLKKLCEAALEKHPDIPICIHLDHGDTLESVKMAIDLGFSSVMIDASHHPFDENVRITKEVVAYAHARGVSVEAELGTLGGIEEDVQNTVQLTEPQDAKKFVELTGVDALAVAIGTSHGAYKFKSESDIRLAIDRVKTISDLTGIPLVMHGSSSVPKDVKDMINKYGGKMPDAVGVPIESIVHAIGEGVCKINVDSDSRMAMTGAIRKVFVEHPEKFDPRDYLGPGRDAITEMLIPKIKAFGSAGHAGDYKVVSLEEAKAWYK
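Giardia FBPA (40 nM reagent) was preincubated 10 min at RT with compound (up to 57.5 uM final), then substrate plus GAPDH/TPI/NAD/arsenate coupling system with diaphorase/resazurin was added; resorufin fluorescence (525/598 nm) was read after 20 min.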
Shiga toxin inh: blocks Shiga toxin action in Vero cells. Vero cells, Shiga toxin protein synthesis inhibition reporter. inhibition, % at 38.7 µM. 9.2% of 290,000 active. AID 2315; in the data active means inhibition mostly above about 28%, no sharp cut-off; inactive means mostly below about 43%; further: 0% is about no effect
RE007 growth inh: less growth of the S. pombe RE007 Vpr strain; AID 651644; Potency, µM (doses to about 92.2 µM), for inactives: at the top dose activity change, negative = less growth, most hits filed as inhibitors; 0.21% of 360,000 active; S. pombe RE007 Vpr strain, BacTiter-Glo ATP luminescence, 24 h; active means well fitted falling curve with a large enough effect; inconclusive means small, poorly fitted or top-dose-only effect; inactive means no such curve, though single readings can be large or run the other way; further: potency means the concentration at half of the fitted maximal effect; on the % scale 0 is the no-effect control and ±100 the full control effect; nearly all actives have a fitted effect of over 50% in size
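Fission yeast strain RE007, carrying one chromosomally integrated HIV-1 vpr copy, was seeded at OD 0.01 in PMG+AL medium with 23 nL pinned compound. After 24 h at 30 °C and 99% humidity, viability was read by BacTiter-Glo luminescence.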
LmPK inhibitor: blocks Leishmania mexicana pyruvate kinase activity | Q27686 | 0.37% of 290,000 active | Potency, µM (series often up to 57.5 µM), without a hit: at the highest dose activity change, negative = inhibition, usual class: inhibitors | purified LmPK, Kinase-Glo ATP luminescence, 1 h; further: potency means the concentration at half of the fitted maximal effect; on the % scale 0 is the no-effect control and ±100 the full control effect
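Purified LmPK (0.1 nM) converted ADP (0.1 mM) to ATP with PEP (0.5 mM) in imidazole buffer pH 7.2 with KCl and MgCl2, 1 h at room temperature. ATP was read by Kinase-Glo luminescence; data normalized to uninhibited and no-enzyme controls.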
CHX counter: counter-screen hit for Shiga toxin inhibitors, cycloheximide; AID 2314; cell reporter, cycloheximide protein synthesis inhibition counterscreen; 12% of 300,000 active; max response, %; in the data active means max response mostly above about 13%, no sharp cut-off; inactive means mostly below about 14%; further: read at 38.3 µM for the half of the compounds with a filed dose; 0% is about no effect
Tb PYK inh: blocks Trypanosoma brucei pyruvate kinase. TbPYK enzyme, Kinase-Glo Plus ATP luminescence, 45 min. Potency, µM (doses to about 76.8 µM), without a hit: at the top dose activity, negative = inhibition, actives largely listed as inhibitors. Q57TT1. AID 624173. 0.12% of 410,000 active; further: potency means the concentration at half of the fitted maximal effect; on the % scale 0 is the no-effect control and ±100 the full control effect; nearly all actives have a fitted effect of over 50% in size
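Readout: single end-point luminescence (Kinase-Glo Plus, 10 min). Reaction conditions were TbPYK/substrate plus 130 uM ADP, 45 min at RT, pH 7.2 TEA buffer. No-enzyme wells served as controls, and data were normalized before concentration-response fitting.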
* marks the source's active call; other numbers are inactive results; u = inconclusive; x = no result given; + = active, no number; [ ] = another dose, or the depositor's remark. Only a selection was taken, and hits are over-represented in it overall. Unless noted, the call rests on the fitted dose curve; in most records, active means well fitted curve in the direction sought with a large enough effect; inconclusive means small, poorly fitted or top-dose-only effect, or another doubt; inactive means no such curve, though single readings can be large; an effect the other way counts as inactive or inconclusive.

SMILES	Giardia FBPA inh	Shiga toxin inh	RE007 growth inh	LmPK inhibitor	CHX counter	Tb PYK inh
CCC(=O)Nc1ccc(C(=O)Nc2ccc3c(c2)OCO3)cc1	2%	6	31%	-1%	15	-7%
C/C(N)=C(/C#N)C(=O)COC(=O)COc1ccc(Cl)cc1	-1%	3	2%	-1%	-1	-3%
COc1ccc(-c2cc3ccc(O)cc3oc2=O)cc1OC	14%	68*	-26%	-25%	32*	-4%
COc1cc(Cl)ccc1OCc1cc(C(=O)N(C)CC2CCCCO2)no1 (stereo not given)	0%	88*	15%	6%	40*	-3%
COc1cc(NC(=O)/C=C/c2ccccc2[N+](=O)[O-])cc(OC)c1	-1%	19	-8%	-4%	15*	-5%
COc1cccc(C(=O)Nc2cccc(-c3nnc(-c4ccccc4)o3)c2)c1	x	x	2%	x	x	-8%
O=C(N/N=C/c1c[nH]c2ccccc12)c1cccs1	-6%	94*	-17%	0%	45*	5%
Cc1n[nH]c(=S)n1-c1ccccc1	u	2	-17%	3%	5	u
CCCNC(=O)C1CCN(S(=O)(=O)c2ccc3c(c2)CCCN3C(C)=O)CC1	x	x	x	x	x	1%
O=C1CCC(=O)N1c1ccccc1-c1ccccc1	-1%	-3	4%	-2%	-5	-5%
CC1(C)CCCN(Cc2c(O)ccc3c(=O)c(-c4nc5ccccc5s4)c(N)oc23)C1	1%	77*	12%	0%	33*	-3%
CCCCSCCCNC(=O)c1cc(-c2cccnc2)nc2ccc(S(=O)(=O)N3CCC(C)CC3)cc12	x	x	x	x	x	5%
COc1ccccc1CNC(=O)c1cn(C)c2ccc(S(=O)(=O)N3CCC(C)CC3)cc2c1=O	x	x	x	x	x	-1%
Cc1ccc(/C(N)=N/OC(=O)CSc2ccccc2)cc1	-4%	79*	-14%	-2%	60*	5%
O=c1c2ccccc2nc2oc3ccccc3n12	2%	84*	-11%	-18%	42*	-20%
CC(C)(C)C(=O)N1CCN(c2nc3ccc(Cl)cc3s2)CC1	13%	80*	-7%	-1%	19*	-3%
COc1cc(C2N(c3ccccc3)CCN2c2ccccc2)cc(OC)c1OC	u	61	1%	-2%	13*	-15%
CCN(c1ccc(OC)cc1)S(=O)(=O)c1ccc2c(c1)NC(=O)CS2	x	27	2%	3%	34*	0%
CC(C)(C)NC(=O)COc1ccc2oc3c(c2c1)CCCC3	3%	60	-17%	0%	18*	7%
C=Cc1ccc(CSc2nnc(C)n3c2cc2occc23)cc1	x	x	x	x	x	1%
CC(=O)NCCN=C(C)c1sc2ccccc2c1O	-3%	+	0%	0%	24*	71%
Cc1nn(C(C)C(=O)Nc2cccc(F)c2)c(=O)c2c1sc1ccccc12 (stereo not given)	x	x	x	x	x	6%
O=C(CCN1CCC(c2ccccc2)C1)c1cccs1 (stereo not given)	-7%	3	-9%	-2%	1	-8%
O=S(=O)(c1ccc(Br)cc1)c1cnc2ccccc2n1	1%	-6	-4%	-10%	8	1%
CC(C)(C)NC(=O)COC(=O)c1ccccc1NC(=O)c1ccco1	1%	15	3%	4%	-1	3%
SMILES	Giardia FBPA inh	Shiga toxin inh	RE007 growth inh	LmPK inhibitor	CHX counter	Tb PYK inh
COc1ccc(NC(=O)c2csc(Cc3ccccc3)n2)cc1	-4%	74	-14%	4%	43*	-1%
Cc1ccc(NC(=O)c2csc(-c3ccccc3)c2C)cc1	2%	199*	9%	-15%	54*	-5%
COc1cccc(Cn2c(=O)c(CCc3ccccc3)nc3cncnc32)c1	-6%	x	x	x	x	x
O=C(Nc1cccc(NC(=O)c2ccco2)c1)c1ccc2c(c1)OCCO2	-2%	43	2%	-21%	22	-6%
O=C(Oc1ccccc1)N1CCC[C@@]2(CCN(c3ncccn3)C2)C1	7%	x	x	x	x	2%
CCOc1ccccc1-c1nc(-c2ccc(-c3ccccc3)nc2OCC)no1	x	x	x	x	x	-3%
Cc1ccc(N=C(NO)c2nonc2N)cc1	6%	95*	9%	1%	46*	0%
COc1ccccc1N1CCN(/N=C/c2cccc(Cl)c2)CC1	-4%	151*	u	6%	38*	1%
COc1ccc(NC(=O)Cn2cc(S(=O)(=O)c3ccccc3)c(=O)c3cc(C)ccc32)cc1Cl	x	x	x	x	x	4%
O=C(CSc1ncc(-c2ccc(F)cc2)n1Cc1ccco1)Nc1ccc2c(c1)OCO2	-6%	110*	-1%	-2%	39*	4%
O=C(Nc1ccc(-c2nc3ccccc3o2)cc1)c1cccnc1	x	115*	0%	1%	44*	-1%
CC(=O)[C@@]1(O)CC[C@@H]2[C@@H]3CCC4=CC(=O)CC[C@]4(C)[C@]3(F)[C@@H](O)C[C@@]21C	x	x	x	x	x	0%
COc1ccc(Cl)cc1-c1nc(-c2ccncc2)no1	1%	21	-2%	-1%	2	2%
Cc1cccc(OCCOC(=O)Nc2ccccc2)c1	-4%	-31	-7%	2%	16*	-6%
c1ccc(Sc2cnc3ccccc3n2)cc1	-5%	108*	-2%	-7%	64*	3%
COC[C@H]1OC(=O)c2coc3c2[C@@]1(C)C1=C(C3=O)[C@H]2CCC(=O)[C@@]2(C)C[C@H]1OC(C)=O	-19%	x	x	x	x	x
C[C@H]1COC(=O)O1	3%	16	x	x	-4	x
COc1ccccc1NC(=O)c1cc2c(=O)n(Cc3cccs3)ccc2nc1C	x	x	x	x	x	0%
C/C(=N\NC(=O)c1ccccc1NC(=O)c1ccc(Cl)cc1)c1ccncc1	-10%	-15	4µM*	u	-16	u
C=CC[C@@H]1C=C[C@@H](O/N=C2/C[C@@H](O)[C@@H](O)[C@@H]3[C@@H]4C(=O)N(CC)C(=O)[C@H]4CC[C@@H]23)[C@@H](CO)O1	0%[12.9 µM]	x	x	x	x	x
COc1ccc(OC)c(S(=O)(=O)N2CC=C(c3c(C)n(CC(=O)N4CCCC4)c4ccccc34)CC2)c1	x	x	x	x	x	-9%
O=C(NCc1ccco1)c1ccc(N2CCOCC2)c([N+](=O)[O-])c1	1%	-8	-8%	0%	-1	1%
O=C1CCN(C(=O)/C=C/c2ccccc2)c2ccccc21	7%	41*	-3%	-2%	28*	1%
Cc1ccc(NC(=O)CNC(=O)c2ccco2)c(Cl)c1	4%	47*	5%	-3%	25*	10%
CC(C)C(=O)N[C@H]1CCCN1C(=O)/C=C\c1ccccc1	0%[12.9 µM]	x	x	x	x	x
COc1cc(C)ccc1OCCSc1nc2ccc(NC(=O)c3ccccc3F)cc2s1	x	x	x	x	x	-3%

High-throughput results: PubChem BioAssay, National Center for Advancing Translational Sciences (NCATS)
